Source: PubChem BioAssay (EPA / NIEHS)
“And” between values parts separate entries of the source, which are not always exact repeats. Identical values can stand only once. The source holds several records for some structures; these can differ, active in one and inactive in another. The source made the active and inactive calls. How the source made its calls: active means hit-call score of the fitted dose curve at least 0.9, where 1 is the maximum; inactive means score below 0.9.

assay: ATG_CRE_CIS: Attagene CIS-FACTORIAL HepG2 Assay for human cAMP Responsive Element (CRE) binding protein 3 (AID 2282926); details: HepG2 CRE cis-reporter, Attagene multiplexed mRNA; actives raise or lower the signal
Description: ATG_CIS is a cell-based, multiplexed-readout assay that uses HepG2, a human liver cell line, with measurements taken at 24 hours after chemical dosing in a 24-well plate.ATG_CRE_CIS is one of 52 assay component(s) measured or calculated from the ATG_CIS assay. It is designed to make measurements of mRNA induction, a form of inducible reporter, as detected with fluorescence intensity signals by Reverse transcription polymerase chain reaction (RT-PCR) and Capillary electrophoresis technology.Data from the assay component ATG_CRE_CIS was analyzed into 1 assay endpoint. This assay endpoint, ATG_CRE_CIS, was analyzed with bidirectional fitting relative to DMSO as the negative control and baseline of activity. Using a type of inducible reporter, measures of mRNA for gain or loss-of-signal activity can be used to understand the reporter gene at the transcription factor-level as they relate to the gene CREB3. Furthermore, this assay endpoint can be referred to as a primary readout, because this assay has produced multiple assay endpoints where this one serves a reporter gene function. To generalize the intended target to other relatable targets, this assay endpoint is annotated to the dna binding intended target family, where the subfamily is basic leucine zipper.
Human liver HepG2 cells are transiently transfected with multiple reporter transcription units (MRTUs) in 6-well plates using FuGene 6 reagent (Roche; 3 ml FuGene/1 mg DNA). The MRTU constructs are regulated by a cis-regulating element (promoter). […] A major difference between the CIS and TRANS system is that in CIS activities of endogenous TFs are measured, whereas the TRANS assay evaluates changes in activities of exogenous, chimeric NR-Gal4 proteins. […] At the end of 24 hour incubation, total RNA was isolated using TriZol reagent (Invitrogen). The isolated RNA is then reverse-transcribed using oligo(dT) primer and Mo-MLV reverse transcriptase (Invitrogen) with DNAse I (Ambion) treatment for 30 min. The one-tenth of the produced cDNA was amplified by PCR using Taq DNA polymerase (Invitrogen) and two reporter sequence-specific primers. The PCR products were fluorescently labeled by primer extension with 6-arboxyfluorescein (6-FAM) 5'-labeled reporter sequence-specific primer (2 min at 95 C, 20 s at 68 C and 10 min at 72 C) and these products were digested with 5U of HpaI (New England Biolabs) for 2h at 37 C. The fragments were purified using Qiaquick PCR columns (Qiagen), analyzed on an ABI 3130xL genetic analyzer (Applied Biosystems) with peak positions identified by using a set of X-rhodamine (ROX)-labeled MapMarker1000 molecular weight standards (BioVentures). The raw capillary electrophoresis data was processed using Attagraph software (Attagene).

| Structure (SMILES) | outcome | AC50 |
| --- | --- | --- |
| CN(C)c1nc(=O)n(C2CCCCC2)c(=O)n1C | inactive | – |
| Clc1ccc(C(Cl)(Cl)Cl)cc1 | inactive | – |
| NS(=O)(=O)C(F)(F)C(F)(F)C(F)(F)C(F)(F)C(F)(F)C(F)(F)C(F)(F)C(F)(F)F | – | 44.3 µM (active) and 40.2 µM (active) and 32.2 µM (active) |
| O=C(O)C(F)(F)C(F)(F)C(F)(F)C(F)(F)C(F)(F)C(F)(F)C(F)(F)C(F)(F)F | inactive | – |
| Nc1ccc(-c2ccc(N)cc2)cc1 | inactive | – |
| CC(C)C(=O)OCC(C)(C)C(OC(=O)C(C)C)C(C)C (stereo not given) | inactive | – |
| C=CC(=O)NCNC(=O)C=C | inactive | – |
| CC1=C2C[C@H]3[C@@H](CC=C4C[C@@H](O)CC[C@@]43C)[C@@H]2CC[C@]12O[C@@H]1C[C@H](C)CN[C@H]1[C@H]2C | inactive | – |
| O=C(O)C(F)(F)C(F)(F)C(F)(F)C(F)(F)C(F)(F)C(F)(F)C(F)(F)C(F)(F)C(F)(F)F | inactive | 62.2 µM (active) |
| COc1ccc(O)c(C(C)(C)C)c1 | – | 100 µM (active) |
| CCSC(=O)N(CC)C1CCCCC1 | inactive | – |
| CC#Cc1cc(C)nc(Nc2ccccc2)n1 | inactive | – |
| CCOCCOC(C)=O | inactive | – |
| Clc1ccc(Cl)cc1 | inactive | – |
| c1cc2ccc3cccc4ccc(c1)c2c34 | inactive | – |
| Oc1ccc(C(c2ccc(O)cc2)(C(F)(F)F)C(F)(F)F)cc1 | inactive | 11.1 µM (active) and 18.5 µM (active) |
| ClC1=C(Cl)[C@]2(Cl)[C@@H]3[C@@H](Cl)[C@H]4O[C@H]4[C@@H]3C1(Cl)C2(Cl)Cl | inactive | – |
| CCOC(=O)C(O)(c1ccc(Cl)cc1)c1ccc(Cl)cc1 | inactive | – |

| Structure (SMILES) | outcome | AC50 |
| --- | --- | --- |
| C1CC2OC2CC1C1CO1 (stereo not given) | inactive | – |
| CCC(C)(c1ccc(O)cc1)c1ccc(O)cc1 | inactive | 53.2 µM (active) |
| Oc1c(Cl)c(Cl)c(Cl)c(Cl)c1Cl | inactive | 19.3 µM (active) and 10.2 µM (active) |
| COS(=O)(=O)OC | inactive | – |
| Cc1ccccc1[N+](=O)[O-] | inactive | – |
| ClC(Cl)=C(c1ccc(Cl)cc1)c1ccc(Cl)cc1 | inactive | 167 µM (active) |
| CCCCCCCCCc1ccc(O)cc1 | inactive | – |
| CCCCCCOC(=O)c1ccccc1C(=O)OCCCCCC | inactive | – |
| Cc1cc(O)ccc1Cl | inactive | – |
| Cc1cccc([N+](=O)[O-])c1 | inactive | – |
| Clc1ccc(C(c2ccccc2Cl)C(Cl)(Cl)Cl)cc1 (stereo not given) | inactive | – |
| O=NN(c1ccccc1)c1ccccc1 | inactive | – |
| c1ccc(-c2ccccc2)cc1 | inactive | – |
| Sc1ccccc1 | inactive | – |
| CCNc1nc(NC(C)C)nc(SC)n1 | inactive | – |
| Cc1cc2c3c(c1)C(c1ccccc1)=N[C@@H](NC(=O)c1ccncc1)C(=O)N3CC2 | – | 100 µM (active) |
| CCCN(CCC)N=O | inactive | – |
